Active and inactive are the calls of the source. Rule for the calls: active = hit-call score of the fitted dose curve at least 0.9, where 1 is the maximum; inactive = score below 0.9.

A short description of the experiment: APR_HepG2_MitoMass_24hr: Apredica 24-hour HepG2 Assay for Mitochondrial Mass (AID 2282912). The settings on record: high-content imaging, actives raise or lower the signal. As for the experimental part:
APR_HepG2_24hr is a cell-based, multiplexed-readout assay that uses HepG2, a human liver cell line, with measurements taken at 24 hours after chemical dosing in a 384-well plate.APR_HepG2_MitoMass_24hr is one of 10 assay component(s) measured or calculated from the APR_HepG2_24hr assay. It is designed to make measurements of cell phenotype, a form of morphology reporter, as detected with fluorescence intensity signals by HCS Fluorescent Imaging technology.Data from the assay component APR_HepG2_MitoMass_24hr was analyzed into 1 assay endpoint. This assay endpoint, APR_HepG2_MitoMass_24hr, was analyzed with bidirectional fitting relative to DMSO as the negative control and baseline of activity. Using a type of morphology reporter, gain or loss-of-signal activity can be used to understand changes in the signaling. Furthermore, this assay endpoint can be referred to as a primary readout, because this assay has produced multiple assay endpoints where this one serves a signaling function. To generalize the intended target to other relatable targets, this assay endpoint is annotated to the cell morphology intended target family, where the subfamily is organelle conformation.
Cells were treated with dimethyl sulfoxide (DMSO) as a solvent control at a final concentration of 0.5% v/v or with compounds in DMSO with a resulting final DMSO concentration of 0.5% v/v. Compound treatment was done at concentrations of 0.39, 0.78, 1.56, 3.12, 6.24, 12.5, 25, 50, 100, and 200 uM in duplicate on each plate. Cells were treated with compounds for 1, 24, or 72 hr. Carbonyl […] m-chloro-phenylhydrazone (CCCP) and taxol were used as positive controls for mitochondrial function and cytoskeletal stability, respectively; DMSO served as the negative control for this experiment. Cells were fixed by the direct addition of 50 uL formaldehyde in Hank's Balanced Salt Solution (HBSS) to a final concentration of 3.7%. After incubation in the fixation medium for 30 min at room temperature (293-298 K), cells were rinsed twice with HBSS and treated with cell permeabilization buffer (16 uL of 0.5% Triton X-100) for 10 min at room temperature (293-298 K) before labeling. For mitochondrial membrane potential and mitochondrial measurements, pre-fixed cells were incubated with 50 uL of MitoTracker Red CMXRos (Invitrogen) at a concentration of 250 nM for 30 min before fixation. In the remaining cases, post-fixed cells were labeled by incubation with a multiplexed mixture of primary antibodies in HBSS for 60 min at room temperature (293-298 K) to detect immunoreactivity of c-Jun (1:500), phospho-histone H3 (1:100), phospho-histone H2A.x (1:200), p53 (1:400), alpha-tubulin (1:200) and Hoechst 33342 (2 ug/mL). Cells were labeled for multiplexed imaging on two separate plates: a) Hoechst 33342, MitoTracker Red, phospho-histone H3, and alpha-tubulin, and b) Hoechst 33342, phospho-histone H2A.x, and c-Jun. A final rinse with HBSS (50 uL) was performed before analysis. The primary and secondary antibodies for the proteins were phospho-histone H3 (rabbit anti-phospho-histone H3 and FITC-donkey anti-rabbit IgG), phospho-histone H2A.x (mouse anti-phospho-histone H2A.x and FITC-donkey anti-mouse IgG), c-Jun (rabbit anti-phospho-c-Jun and Cy3-donkey anti-rabbit IgG), p53 (sheep anti-p53 and Cy5-donkey anti-sheep IgG), alpha-tubulin (mouse anti-alpha-tubulin and Cy5-donkey anti-mouse IgG). These antibodies are available as the CellCiphr HepG2 assay kit (Millipore).Digital images of each well were captured using a Cellomics ArrayScan VTI (Thermo Scientific Cellomics) (0.8 NA objective, 0.63x optical coupler, and XF-93 filter set) at 20x magnification. The images were acquired using the autofocus feature of the ArrayScan instrument, which entails the following steps. First, the camera focuses on channel 1 (Hoechst 33342), where nuclei are identified. Second, a Z offset of 1 um is used for capturing mitochondria (MitoTracker Red). […]
With `C[C@]12C=CC(=O)C=C1CC[C@@H]1[C@@H]2C(=O)C[C@@]2(C)[C@H]1CC[C@]2(O)C(=O)CO`, the call was inactive. On the same count and under the same terms, to `Nc1nc(N)c2nc(CNc3ccc(C(=O)N[C@@H](CCC(=O)O)C(=O)O)cc3)cnc2n1` belongs “inactive”; to `CCCCCCCCCCCCCO`, “inactive”.

On to `CCCc1cc(=O)[nH]c(=S)[nH]1`, for which the outcome was inactive.

Take `CN[C@H]1CC[C@@H](c2ccc(Cl)c(Cl)c2)c2ccc(S(N)(=O)=O)cc21`: the outcome was inactive.

Regarding `CCCCOC(=O)CCCCCCCCC(=O)OCCCC`, the call was inactive. Take `Cc1cccc([N+](=O)[O-])c1C`: the molecule was called inactive.

For `Cc1ccc(C(C)C)c(O)c1`, the molecule was classed as inactive. As for `NS(=O)(=O)c1cc2c(cc1Cl)NCNS2(=O)=O`, the molecule was classed as inactive. Regarding `CCCCCCCCCCCCCCCC`, the outcome was inactive. Same read-out and setting: in the case of `CC(C)c1ccc(C(=O)N=C(N)N)cc1S(C)(=O)=O` it was “inactive”. Turning to `CCCCCC(=O)O`, the call was inactive. For `C=CCOC(=O)c1ccccc1C(=O)OCC=C`, the result was inactive. On the same count and under the same terms, to `COC(=O)c1ccc(O)cc1` belongs “inactive”; to `CC(=O)Oc1ccccc1C(=O)O`, “inactive”. The same measure, in the same setting: to `CCCCCCCCCCO` belongs “inactive”; to `CC(=O)OCCOCCOCCOC(C)=O`, “inactive”; to `CCCCCCCC=O`, “inactive”. As to `CC1=C(/C=C/C(C)=C/C=C/C(C)=C/CO)C(C)(C)CCC1`, the half-maximal activity concentration (AC50) is 113 µM (active). Still for that read-out and setting: in the case of `CNCc1cc(F)ccc1Oc1ccc(Cl)c(Cl)c1` it was 32.6 µM (active). Take `Cc1ccccc1Cl`: the call was inactive. On the same count and under the same terms, to `CCOc1ccc2c(c1)C(C)=CC(C)(C)N2` belongs “inactive”; to `CCNc1cccc(C)c1`, “inactive”; to `O=c1c(O)c(-c2ccc(O)c(O)c2)oc2cc(O)cc(O)c12`, “inactive”. The same measure, in the same setting: to `Cc1ccc2ncccc2c1` belongs “inactive”. Consider `COc1ccc(C)cc1N`, for which the outcome was inactive. Still for that read-out and setting: to `COc1cc(/C=C/C(=O)CC(=O)/C=C/c2ccc(O)c(OC)c2)ccc1O` belongs “inactive”; to `Cc1c(C(=O)O)c(O)cc2c1C(=O)c1c(O)c([C@@H]3O[C@H](CO)[C@@H](O)[C@H](O)[C@H]3O)c(O)c(O)c1C2=O`, “inactive”; to `CCCCCCC(=O)OCC`, “inactive”. On the same count and under the same terms, to `CCCCN(CCCC)CCCC` belongs “inactive”. For `COc1ccc(S(=O)(=O)N2C(=O)[C@@](c3ccccc3OC)(N3C[C@H](O)C[C@H]3C(=O)N(C)C)c3cc(Cl)ccc32)c(OC)c1`, the AC50 was 78.1 µM (active). Take `O=C(O)CCCCC(=O)O`: the molecule was called inactive. On the same count and under the same terms, to `Cc1cc(NC(=O)C(=O)O)cc(C)c1Oc1ccc(O)c2c1CCC2` belongs “inactive”; to `CCCCc1ccc2c(n1)[C@@H](c1ccc(OC)cc1C[C@H](C)C(=O)O)[C@H](C(=O)O)[C@H]2c1ccc2c(c1)OCO2`, “inactive”. On to `CC(=O)C(C)=CC1C(C)=CCCC1(C)C` (stereo not given), for which the outcome was inactive.

As to `CN1CCN(Cc2cc(-c3ccc4[nH]c(=O)oc4c3)co2)[C@@H](c2ccc(F)cc2)C1`, the call was inactive. In the case of `CC1(C)NC(=O)NC1=O`, the molecule was classed as inactive. Still for that read-out and setting: to `C=CCc1ccc(O)c(OC)c1` belongs “inactive”; to `O=C(OCCCCCOC(=O)c1ccccc1)c1ccccc1`, “inactive”; to `Nc1ccc2c(c1)C(=O)c1ccccc1C2=O`, “inactive”.

Values taken from PubChem BioAssay (EPA / NIEHS).
